Screening results (PubChem BioAssay)
Hits are enriched below; roughly 2.4% of the tested compounds scored in any of these assays.
D2 ag-1: activates the human D2 dopamine receptor; 360,000 tested, 0.084% active; activation, % (no concentration beside the values); P14416; DiscoveRx PathHunter D2 beta-arrestin, luminescence, 90 min; 100% = 57 uM dopamine signal; in the data active = activation above about 40%; inconclusive = between about 15% and that limit
Target sequence (P14416 whole entry, looked up): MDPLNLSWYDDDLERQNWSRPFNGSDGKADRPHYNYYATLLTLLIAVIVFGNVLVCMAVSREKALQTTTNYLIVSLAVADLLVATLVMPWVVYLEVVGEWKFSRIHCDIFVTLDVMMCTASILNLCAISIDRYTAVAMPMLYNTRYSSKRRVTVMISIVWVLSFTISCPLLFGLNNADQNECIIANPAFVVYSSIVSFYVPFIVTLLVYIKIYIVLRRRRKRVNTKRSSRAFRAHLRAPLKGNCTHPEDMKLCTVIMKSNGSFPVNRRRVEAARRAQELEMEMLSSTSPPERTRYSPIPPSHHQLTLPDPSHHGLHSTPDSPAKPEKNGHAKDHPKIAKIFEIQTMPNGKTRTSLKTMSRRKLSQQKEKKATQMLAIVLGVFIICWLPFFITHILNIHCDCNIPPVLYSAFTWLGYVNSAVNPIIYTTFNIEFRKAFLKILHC
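Agonist mode: compounds alone added to overnight-plated D2 PathHunter cells for 90 min at 37 C, with 57 uM final dopamine (EC100) defining full response. Beta-arrestin recruitment detected by chemiluminescent reagent, read after 1 h at ambient temperature.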
D2 PAM-1: positive allosteric modulators of human D2 dopamine receptor; P14416; HEK293 T-REx D2, calcium flux, EC20 dopamine potentiation; potentiation, % at 10 µM; 340,000 tested, 0.34% active;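 active = potentiation over 3 SD above the plate norm, cut at about 30% in these data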; note: 0% is about no effect
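Potentiation of an EC20 dopamine calcium response is measured in a force-coupled, tetracycline-inducible Hek293 Trex D2 line. Compound-only kinetic reads over 180 s flag agonists before dopamine addition.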
D2 ag-2: agonists of human D2 dopamine receptor | activation, % at 2 µM | HEK293 T-REx D2 cells, calcium flux agonist mode | 340,000 tested, 0.53% active | P14416 | AID 485358;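 active = activation over 3 SD above normal in the single-dose calcium agonist read, cut at about 30% in these data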; note: 0% is about no effect
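HEK293 Trex D2 cells, tetracycline-induced, o/n 30 C 5% CO2; no-wash Ca dye, RT 30–90 min; 10-cycle baseline, 23 nl cpd added, kinetic Ca read 180 s; agonist hits = positive Ca response.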
D2 PAM-2: human D2 receptor positive allosteric modulation; P14416; 360,000 tested, 0.23% active; DiscoveRx D2 beta-arrestin cells, luminescence, 90 min; 100% = 57 uM dopamine signal; AID 624464; potentiation, % (no concentration beside the values); in the data active = potentiation above about 50%; inconclusive = mostly about 30% to 49%
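D2 cells co-treated with compound plus 50 nM dopamine (EC20) for 90 min at 37 deg C to detect potentiation. Beta-arrestin recruitment was read as enzyme-fragment luminescence after 1 h at ambient temperature. Full response was set by 57 uM dopamine.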
D2 antag: antagonists of human D2 dopamine receptor; P14416; HEK293 TREx D2 cells, calcium flux, dopamine EC80; inhibition, % at 10 µM; 340,000 tested, 2% active; in the data active = inhibition above about 30%; inactive = below that, where a call was filed; note: 0% is about no effect
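Antagonism is scored as inhibition of an EC80 dopamine-evoked calcium signal in a force-coupled, tetracycline-inducible HEK293 T-REx D2 line, with compound present 180 s before agonist.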
* marks the source's active call; other numbers are inactive results.

For CCn1cc(C(=O)N2CCN(c3cc(C)ccc3C)CC2)c(=O)c2cc(S(=O)(=O)N3CCCCC3)ccc21 the results were D2 PAM-1 4.2 and D2 ag-2 0.2.
For O=C(Cc1cccc(NC(=O)C2CCN(C(=O)C3CCC3)CC2)c1)Nc1cccc(C(=O)N2CCCCC2)c1 the results were D2 ag-1 1.2 and D2 PAM-2 -0.9.
`CN1CCN(C(=O)CSc2nc(-c3cccs3)ccc2C#N)CC1` gave D2 ag-1 1.5, D2 PAM-1 37.1*, D2 ag-2 -0.9, D2 PAM-2 -4.8 and D2 antag -4.9.
`Cc1ccc(-c2cc(C(=O)Oc3ccccc3)c3cc(C)ccc3n2)cc1` gave D2 PAM-1 -1.4 and D2 ag-2 0.7.
Screening COc1cc(Nc2cc(C)nc3ncnn23)cc(OC)c1OC returned D2 ag-1 1.2, D2 PAM-1 -22.2, D2 ag-2 -0.2, D2 PAM-2 0.0 and D2 antag 31.9*.
`COc1ccc(OC)c(NC(=O)C2CC(/C=C/c3ccccc3)=NO2)c1` (stereo unspecified) gave D2 ag-1 1.9, D2 PAM-1 -11.3, D2 ag-2 32.6*, D2 PAM-2 -1.5 and D2 antag -20.2.
O=C(NC(=S)N1CCN(c2ccc([N+](=O)[O-])cc2)CC1)c1ccccc1 was read as D2 ag-1 3.3, D2 PAM-1 -3.3, D2 ag-2 -0.3, D2 PAM-2 -1.9 and D2 antag 31.0*.
Screening O=C(NCCc1ccccc1F)C1CCC(=O)N(Cc2ccc(Cl)cc2)C1 (stereo unspecified) returned D2 ag-1 -1.6, D2 PAM-1 -13.6, D2 ag-2 -0.3, D2 PAM-2 -5.2 and D2 antag 5.8.
For CC(=O)Nc1ccc(C(=O)COC(=O)c2c(C)noc2C)c(F)c1 the results were D2 ag-1 1.2, D2 PAM-1 -4.0, D2 ag-2 -0.6, D2 PAM-2 -23.5 and D2 antag -36.5.
For CC1CCCN(CCOc2ccc3ccccc3c2Br)C1 (stereo unspecified) the results were D2 ag-1 -3.5, D2 PAM-1 -27.4, D2 ag-2 0.1, D2 PAM-2 -12.4 and D2 antag 71.5*.
`O=C(NCc1cccs1)C1CCCN(C(=O)Nc2ccccc2)C1` (stereo unspecified) gave D2 ag-1 -2.8, D2 PAM-1 -3.9, D2 ag-2 -0.2, D2 PAM-2 -2.9 and D2 antag 14.1.
Screening COc1ccccc1NC(=O)NCC(c1ccco1)N1CCCCC1 (stereo unspecified) returned D2 ag-1 -4.3, D2 PAM-1 -15.3, D2 ag-2 0.1, D2 PAM-2 -28.3 and D2 antag 38.8*.
For c1ccc(CN2CCC(Nc3nc(-c4cccnc4)nc4ccccc34)CC2)cc1 the results were D2 ag-1 -4.8, D2 PAM-1 -22.3, D2 ag-2 0.5, D2 PAM-2 -47.4 and D2 antag 49.4*.
`COC(=O)c1ccc(NS(=O)(=O)c2cc(-c3cc(C)no3)ccc2OC)cc1` gave D2 ag-1 1.8, D2 PAM-1 -6.9, D2 ag-2 0.3, D2 PAM-2 -1.4 and D2 antag 11.9.
Screening CN1CCCN(CC(O)COCc2cccs2)CC1 (stereo unspecified) returned D2 ag-1 0.5, D2 PAM-1 3.8, D2 ag-2 0.2, D2 PAM-2 -5.8 and D2 antag -3.8.
C[C@H](NC(=O)c1nc[nH]c1C(=O)NC(c1ccccc1)c1ccccc1)C(=O)OC(C)(C)C was read as D2 ag-1 -0.5 and D2 PAM-2 -10.7.
C[C@H](NC(=O)c1ccccc1)C(=O)N1CCN(c2ccccc2)CC1 was read as D2 ag-1 0.8, D2 PAM-1 -2.6, D2 ag-2 -0.3, D2 PAM-2 -2.8 and D2 antag 30.4*.
CCOc1ccc(/C=N/NC(=O)c2cc3c(OC)cc(OC)c(OC)c3[nH]2)cc1 was read as D2 ag-1 11.3, D2 PAM-1 -19.7, D2 ag-2 0.4, D2 PAM-2 -1.6 and D2 antag 55.7*.
N/C(Cc1ccc(Cl)cc1)=N\OC(=O)CCc1ccccc1 was read as D2 ag-1 5.7 and D2 PAM-2 3.9.
CNCCOc1ccccc1-c1ccccc1 was read as D2 ag-1 2.5, D2 PAM-1 -22.0, D2 ag-2 0.8, D2 PAM-2 -33.0 and D2 antag 45.0*.
Cn1c(=O)c2[nH]c(-c3ccccc3)c(O)c2n(C)c1=O was read as D2 ag-1 inconclusive, D2 PAM-1 9.3, D2 ag-2 5.2, D2 PAM-2 107.6* and D2 antag 10.6.
Screening CC(=O)Nc1ccc(S(=O)(=O)NCC2CCC(C(=O)NCCCN(C)Cc3ccccc3)CC2)cc1 (stereo unspecified) returned D2 ag-1 -3.1, D2 PAM-1 -4.2, D2 ag-2 0.0, D2 PAM-2 -15.4 and D2 antag 4.1.
`O=S(=O)(Cc1ccccc1)N1CCN(C2Cc3ccccc3C2)CC1` gave D2 ag-1 -1.5, D2 PAM-1 -6.8, D2 ag-2 1.4, D2 PAM-2 -12.7 and D2 antag 30.3*.
Cc1cccc(-c2nc(SCC(=O)Nc3cccc(C(F)(F)F)c3)n3[nH]c(=O)cc3n2)c1 was read as D2 ag-2 0.1.
For O=C1CC(=C(c2ccccc2)c2ccccc2)C(=O)N1CCCN1CCN(c2cccc(Cl)c2)CC1 the results were D2 ag-1 3.2, D2 PAM-1 -6.0, D2 ag-2 -0.9, D2 PAM-2 -20.4 and D2 antag 11.1.
Screening COc1cccc(C(=O)OC(C)C(=O)NCC2CCCCC2)c1 (stereo unspecified) returned D2 ag-1 9.2, D2 PAM-1 0.2, D2 ag-2 0.3, D2 PAM-2 -1.9 and D2 antag -0.4.
Screening Cc1ccc(-c2nc(C)c(CCNS(=O)(=O)c3ccccc3F)s2)cc1 returned D2 PAM-1 11.4 and D2 ag-2 0.5.
`COc1cc(OC)cc(-c2noc([C@@H]3O[C@H](CO)[C@@H](O)[C@H]3O)n2)c1` gave D2 ag-1 -1.1 and D2 PAM-2 -5.5.
For CC(=O)C1=C(O)C(=O)N(c2ccc(Br)cn2)C1c1ccccc1[N+](=O)[O-] (stereo unspecified) the results were D2 ag-1 -2.9, D2 PAM-1 0.8, D2 ag-2 0.8, D2 PAM-2 -6.3 and D2 antag 31.2*.
Screening CN=c1c([N+](=O)[O-])nn(-c2ccc3c(c2)OCCO3)n1O returned D2 ag-1 42.4*, D2 PAM-1 2.6, D2 ag-2 -1.1, D2 PAM-2 24.7 and D2 antag 2.0.
O=C(Nc1ccc(S(=O)(=O)Nc2ncccn2)cc1)c1cccnc1 was read as D2 ag-1 1.3, D2 PAM-1 6.3, D2 ag-2 0.2, D2 PAM-2 1.1 and D2 antag 42.3*.
